PubChem BioAssay AID493208 (National Center for Advancing Translational Sciences (NCATS), 2011)
Among all 44,000 compounds or so, about 340 (0.77%) were called active. Not shown: some 5% with an inconclusive outcome. The full list was thinned out, with actives kept by preference. Values without a mark were called inactive. The call rests on the fitted dose curve; in most records, active means well fitted inhibition curve with a large enough effect; inconclusive means small, poorly fitted or top-dose-only effect; inactive means flat fitted curve, though single readings scatter.

Test: Acumen qHTS Assay for Inhibitors of the mTORC1 Signaling Pathway in MEF (Tsc2-/-, p53-/-) Cells: Sytravon; further: nearly all actives have a fitted effect of over 50% in size
Conditions: phospho-rpS6 immunofluorescence/PI, 24 h; series mostly up to 38.3 µM; activity change, negative = inhibition: at the top concentration
Text: NIH Molecular Libraries Probe Production Centers Network [MLPCN] NIH Chemical Genomics Center [NCGC] MLPCN Grant: NS059428-01 Assay Submitter (PI): Blenis, John; Hoffman, Greg; Harvard University NCGC Assay Overview: The mammalian target of rapamycin (mTOR) is an intracellular serine/threonine kinase Aberrant regulation of mTOR signaling plays a causative role in a number of human diseases, including cancer, benign tumors such as lymphangioleiomyomatosis (LAM) and Tuberous Sclerosis Complex (TSC), and metabolic diseases such as diabetes and obesity. This project aims to identify inhibitors of ribosomal protein S6 (rpS6) phosphorylation. The phosphorylation of rpS6 is a key event downstream of mTOR activation. The assay uses a phospho-specific antibody of phospho-rpS6 to detect inhibitors of mTOR activation. Mutations in the Tsc1 and Tsc2 genes are the underlying genetic lesions responsible for TSC, causing constitutive activation of the mTORC1 pathway and leading to profound effects on cell metabolism. Aberrant metabolism in cancer has recently received significant attention as a target to develop therapeutic agents in the treatment of cancer.1 As Tsc2-/- cells have lost the ability to respond to energy and growth factor deprivation, these cells are unable to properly down regulate cellular biosynthetic processes in response to metabolic stress, and are thus extremely sensitive to glucose deprivation-induced death.2 A central goal of this project is to explore the unique cell survival and metabolic properties of cells with Tsc1 or Tsc2 by screening for compounds that selectively target the Tsc2-/- MEFs by screening both Tsc2-/- and WT MEF cell lines. We hope to better understand these aspects of TSC physiology in order to exploit them for therapeutic benefit.
NCGC Acumen Assay Protocol Summary: For quantitative high throughput analysis of mTORC1 signaling, we developed a cell-based assay for immuno-fluorescence based detection of rpS6 phosphorylation on the Acumen Explorer that will be used a platform for the primary small molecule screen. Mouse embryonic fibroblasts (MEFs) are cultured in 1536-well plates using DMEM + 10% FBS. Twenty-four hrs after plating, test compounds (solubilized in DMSO) are delivered and incubated with the cells for 24 hrs at 37 degree Celsius. Following the incubation, media with compound is aspirated and the cells are fixed in 4% paraformaldehyde (PFA) containing PBS + 0.2% TX-100. Next, PFA is aspirated, cells are washed two times with PBS plus 0.2% TX-100 and the cells are blocked for 1 hr at room temperature (blocking buffer: LiCOR Blocking Buffer plus 0.2% TX-100). […] Cells are washed two times with PBS plus 0.2% TX-100, and stained with 10 uM propidium iodide (PI) for 20-25 minutes for cell number measurement (1:500 dilution of Hoescht staining is also added for IN Cell imaging). The plates are scanned on the Acumen Explorer laser scanning instrument (TTP Labtech) using the 488nm laser for simultaneous excitation of the Alexa-488 and PI. […] The normalized phospho-S6 staining is calculated as the ratio of the integrated Alexa 488 intensity divided by the integrated PI intensity for the single concentration rapamycin control (7.5 nM) and DMSO columns. […] Inhibition of the pathway is defined based on the normalized phospho-S6 intensity in rapamycin treated cells. Active cells are defined as those with a normalized phospho-S6 staining above this threshold, and each treatment is reported as the % positive cells in the well, where thresholds are defined by selecting wells with the highest and lowest signal and differentiating between the % non-active and % active populations. In addition to the pathway specific phospho-S6 endpoint, the number of PI stained cells from the Acumen is recorded as a measure of cell viability. The primary screen was performed with a MEF cell line in a defined genetic background, Tsc2-/-, p53-/- cell line stably transfected with an empty vector control (Tsc2-/- MEF).
Potency means the concentration at half of the fitted maximal effect.

SMILES	activity change, negative = inhibition [%]	Potency
CN1CCN(C2(CNC(=O)COc3ccc(C(C)(C)C)cc3)CCCCC2)CC1	–	8.26 µM (active)
O=C(CC(NCc1cccnc1)C(=O)O)Nc1ccc(O)cc1 (stereo not drawn)	–	14.7 µM (active)
CCOc1ccc(NC(=O)CN(Cc2ccccc2)S(=O)(=O)c2ccc(Cl)cc2)cc1	3.52	–
Cc1nc2ccn(Cc3cccs3)c(=O)c2cc1C(=O)NCc1ccc(Cl)cc1	-5.14	–
CSc1oc(-c2cccs2)nc1S(=O)(=O)c1ccc(Br)cc1	2.88	–
Oc1c(C(c2ccc(F)cc2)N2CCN(Cc3ccccc3)CC2)sc2nc(-c3ccco3)nn12 (stereo not drawn)	0.278	–
COc1ccc(C(=O)Nc2ccc3nc(N4CCCCC4)cc(C)c3c2)cc1OC	–	13.1 µM (active)
CC(=O)c1cccc(NC(=O)CSc2nc3c(c(=O)[nH]2)CCC3)c1	2.41	–
O=c1cc(-c2ccccc2)n2c(SCc3ccccc3)nnc2[nH]1	0.0486	–
COc1ccc(-c2nc(S(=O)(=O)c3ccccc3)c(N3CCCCC3)o2)cc1	-13.1	–
CCOc1ccc(N(Cc2ccccc2)C(=O)c2nc(SCC)ncc2Cl)cc1	-13	–
COc1ccccc1Nc1c2c(nc3ccc(NC(=O)/C=C/c4cc(OC)c(OC)c(OC)c4)cc13)CCCC2	–	3.29 µM (active)
Cc1cc(NC(=O)CC(C)C)cc(-c2nc3ncccc3o2)c1O	1.54	–
COc1ccc(OCCn2cc(C(=O)C3CCCCC3)c3ccccc32)cc1	0.18	–
CCOc1ccc(NC(=O)c2ncoc2-c2ccco2)cc1	0	–
O=C1CN(C(=O)Nc2ccccc2C(F)(F)F)C(c2ccccc2)c2c(sc3c2CCCC3)N1 (stereo not drawn)	4.23	–
CCCCC(CC)CNC(=O)C1CCN(S(=O)(=O)c2cccc3nsnc23)CC1 (stereo not drawn)	2.77	–
Clc1ccc(CSc2nncn3c2cc2occc23)cc1	0.254	–
CCc1ccc(NC(=O)c2cc3c(=O)n(Cc4cccnc4)ccc3nc2C)cc1	-1.59	–
CN(C)S(=O)(=O)c1ccc(C(=O)N(Cc2cccnc2)c2nc3c(F)cc(F)cc3s2)cc1	-8.48	–
Cc1ccc(-c2nc(SCc3ccc(Br)cc3)n3[nH]c(=O)cc3n2)cc1	-2.33	–
CCn1cc(C(=O)NCc2ccccc2)c(=O)c2cc(S(=O)(=O)N3CCCCC3)ccc21	-7.26	–
CCc1ccc(CNC(=O)c2cc3c(=O)n(CC)c4ccccc4c3s2)cc1	-7.38	–
Cc1ccc(S(=O)(=O)c2nnn3c2nc(N2CCN(c4ccccc4F)CC2)c2cc(Cl)ccc23)cc1C	-0.0789	–

SMILES	activity change, negative = inhibition [%]	Potency
CC1=C(C(=O)OCC(C)C)C(c2ccc(OCc3ccccc3)cc2)N2C(=O)CCSC2=N1 (stereo not drawn)	-27.7	–
Cc1nn2c(=O)cc(COC(=O)CNC(=O)c3ccc(F)cc3)nc2s1	-6.97	–
Cc1ccc(Nc2nnc(-c3ccc(C)c(S(=O)(=O)N4CCCCC4)c3)c3ccccc23)cc1	-1.69	–
COc1ccc(C)cc1N(CC(=O)N1CCC(C)CC1)S(=O)(=O)c1ccc(C)cc1	2.44	–
COc1ccc(C(=O)Nc2nonc2-c2ccc(OC)c(OC)c2)cc1Cl	-29.4	–
CCc1ccc(C2CC(=O)c3c([nH]c(C(=O)OCc4ccc(C)cc4)c3C)C2)cc1 (stereo not drawn)	-16.6	–
COc1cccc(CNC(=O)CSc2c3c(nc4cc(Cl)ccc24)CCCC3)c1	3.18	–
Cc1ccc(S(=O)(=O)c2nc(-c3ccco3)oc2SCC(=O)Nc2ccc(F)cc2)cc1	-0.694	–
CCN(CCCNC(=O)c1cc2c(=O)n(CC)c3ccccc3c2s1)Cc1ccccc1	–	18.5 µM (active)
Cc1nn(CC(=O)N2CCN(c3cccc(C(F)(F)F)c3)CC2)c(=O)c2cc3sccc3n12	1.19	–
CCN(C(=O)CSc1nnc(C)n2c1cc1occc12)c1ccccc1	-2.15	–
CN(C)CCN(Cc1ccccc1)S(=O)(=O)c1csc(C(N)=O)c1	3.82	–
CC(C)C12CN3CC(C(C)C)(CN(C1)C3c1ccc(OCc3ccccc3)cc1)C2=O (stereo not drawn)	-2.1	–
COc1cccc(C(=O)Nc2ccc3nc4n(c(=O)c3c2)CCCCC4)c1	-1.75	–
CCCCOc1ccc(CN2C(=O)C(=O)c3cc(Br)cc(C)c32)cc1OC	–	9.27 µM (active)
COc1cc(OC)cc(-c2nc3nc(C)c(CCC(=O)Nc4ccccc4)c(C)n3n2)c1	2.09	–
Cc1ccc(CSc2oc(-c3cccs3)nc2S(=O)(=O)c2ccc(C)cc2)cc1	0	–
Cn1nnnc1SCCCNCc1cccc(OCc2ccc(Cl)cc2)c1	–	18.5 µM (active)
CCN1CCN(c2cc(C)c3cc(NC(=O)c4cc(Cl)ccc4OC)ccc3n2)CC1	–	2.61 µM (active)
COC(=O)c1cnn(-c2ccc(C(=O)Nc3ccc(OC(F)(F)F)cc3)cc2)c1N	-1.33	–
CCOCCCNC(=O)c1cn(CC)c2ccc(S(=O)(=O)N3CCc4ccccc4C3)cc2c1=O	0.725	–
CCCCOC(=O)CSc1ncnc2sc3c(c12)CCC(C)C3 (stereo not drawn)	-0.119	–
CCOc1ccc(CCNC(=O)c2ccc3c(c2)sc2nc(-c4ccc(F)cc4)cn23)cc1OCC	-3.54	–
CCOc1ccc(N(Cc2ccccc2)C(=O)c2nc(S(C)(=O)=O)ncc2Cl)cc1	–	0.736 µM (active)
